Assay results from PubChem BioAssay AID652067 (The Scripps Research Institute Molecular Screening Center, 2013).
Out of some 370,000 compounds screened, about 5,400 (1.5%) were called active. What follows is part of a selection rich in actives, with near analogues and random picks from the rest. Values without a mark were called inactive.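 The calls were made as follows: active = activation above the mean of all tested compounds plus 3 SD (cut at about 5.5% in these data); inactive = the rest.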

These molecules were tested on DAF-12 nuclear receptor (Haemonchus contortus) (assay: H. contortus DAF-12 nuclear receptor activators, primary screen, cell-based, luminescence, HEK293, lit1-tk-luc reporter (AID 652067;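 also: 100% = response to 3 µM Δ7-dafachronic acid high control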)). Conditions: HEK293 hcDAF-12 lit1-tk-luc reporter, at 6.8 µM, stronger effect = higher value, 0% DMSO, 100% Δ7-dafachronic acid.

Row | SMILES | activation
1 | COc1ccc(OC)c(-n2cc3c(=O)n(C)c(=O)n(C)c3c2)c1 | -1.87%
2 | CC(C)CNc1cccc2c1S(=O)(=O)N[C@H](C)CO2 | -1.2%
3 | C/C(=N/NC(=S)Nc1ccccc1)c1ccc2c(c1)OCO2 | 8.71% (active)
4 | Clc1ccccc1-c1cc(COc2ccc3ccccc3c2)no1 | -2.26%
5 | CN(Cc1ccc(C(F)(F)F)cc1)C(=O)[C@H]1O[C@@H](n2cnc3c(N)ncnc32)[C@H](O)[C@@H]1O | -3.28%
6 | Cc1ccccc1C(=O)OC1OC(=O)C(Cl)=C1Nc1ccccc1 (stereo not drawn) | -2.44%
7 | CC(C)C[C@H](NC(=O)CC1CCCC1)C(=O)N1CCC[C@H]1C(=O)NCc1ccccc1 | -1.97%
8 | CCCCNC(=O)OC(C)CNC(=O)OC (stereo not drawn) | -0.33%
9 | Cc1ccc(C(=O)Nc2ccc3c(c2)OCCO3)cc1S(=O)(=O)N1CCOCC1 | 0.29%
10 | O=C(C(=O)N1CCC(CNS(=O)(=O)Cc2ccccc2)CC1)c1cc2ccccc2o1 | -0.72%
11 | C#CCN([C@@H](C)C(=O)OCC)S(=O)(=O)c1ccc(Br)cc1F | -0.18%
12 | Cc1ccccc1NC(=O)C1CCN(c2ncccn2)CC1 | 0.03%
13 | CCN(CC)CCn1c2c(c(SCC(=O)Nc3nc4ccccc4s3)nc1=O)CCCC2 | 1.05%
14 | Cc1ccc(N/C=C/C(=O)c2ccccc2)cc1C | 15% (active)
15 | O=C(NCc1ccc(F)cc1)C1CCN(C(=O)Nc2ccc(F)cc2)CC1 | -1.57%
16 | O=C(CSc1nc2ccccc2n1Cc1ccccc1Cl)N/N=C\c1c[nH]c2ccccc12 | 1.72%
17 | C=CCN=C1NC(c2ccccc2)C(C(=O)OC)=C(C)N1Cc1ccc(C(F)(F)F)cc1 (stereo not drawn) | 0.87%
18 | Cc1nc2c(OCc3ccc(Cl)cc3Cl)cccn2c1N(C)CC1CC1 | -1.39%
19 | COCC(=O)N[C@@H]1C[C@@H]2O[C@@H](CO)CC[C@@H]2O[C@@H]1CCc1ccc(-c2ccccc2)cc1 | -2.01%
20 | Cc1ccc(-n2cc3ccc([N+](=O)[O-])cc3n2)cc1 | 9.08% (active)
21 | CCOC(=O)c1cccc(NC(=O)CN(C)S(=O)(=O)c2ccc(-c3cocn3)s2)c1 | -1.38%
22 | Cc1cc(C)c2nc(N3CCC(C(=O)NCCN4CCOCC4)CC3)sc2c1 | 1.35%

Row | SMILES | activation
23 | CCOC(=O)/C=C/CN(C(=O)OC(C)(C)C)S(=O)(=O)N1CC=CC1 | -0.7%
24 | COc1ccc(-c2cn3ccsc3n2)cc1 | 6.33% (active)
25 | Cc1nc2ccccc2n1CC(O)c1ccccc1 (stereo not drawn) | 1.55%
26 | CCC(c1nc2ccccc2[nH]1)n1c(=O)c(-c2cccs2)nc2ccccc21 (stereo not drawn) | -1.27%
27 | COc1ccc(-n2c(SCC(=O)Nc3ccc4c(c3)OCCO4)nnc2-c2ccc(Cl)cc2)cc1 | -1.21%
28 | CCc1ccc(-c2nnn(Cc3nc4ccccc4s3)n2)cc1 | 3.01%
29 | Cc1cccc(-c2nc3ccccc3c(=O)n2NC(=O)Cc2ccc(Cl)cc2)c1 | 6.73% (active)
30 | Nc1ccn([C@@H]2O[C@H](C(=O)N[C@H]3CCCCNC3=O)[C@@H](O)[C@H]2O)c(=O)n1 | 0.58%
31 | CN(CCO)c1ccc(/C=N/Nc2nncc3ccccc23)cc1 | 5.57%
32 | CC1(C)N=C(N)NC(Nc2ccc(Cl)cc2)=N1 | 0.62%
33 | O=C(N/N=C/c1ccc(OC(=O)c2ccccc2Cl)cc1)c1ccc(O)cc1 | 5.89% (active)
34 | CCc1nc(N2CCN(C(C)=O)CC2)c2c3c(sc2n1)CCCC3 | 0.85%
35 | NNC(=O)C1CCCn2c1nc1sc3c(c1c2=O)CCCC3 (stereo not drawn) | 8.63% (active)
36 | CCCCNC(=O)C[C@@H]1C(=O)N(CCc2ccc(Cl)cc2)C2=CCCC[C@]21C(=O)OCC | -2.83%
37 | O=c1c2ccccc2nc2n1C(CSc1ccc(Cl)cc1)CN2 (stereo not drawn) | 2.36%
38 | Cc1cccc(NC(=O)c2ccc3ccccc3n2)n1 | 9.6% (active)
39 | COc1ccc(S(=O)(=O)Nc2ccc3c(c2)C(=O)N([C@H](C)CO)C[C@H](C)[C@@H](CN(C)C)OCCCC[C@H](C)O3)cc1 | -1.41%
40 | COc1ccc(OCc2cc(C(=O)N3CCCC3)no2)c2ccccc12 | 10.3% (active)
41 | Cc1ccccc1Nc1nc(N)nc(COC(=O)CCC(=O)c2ccc(F)cc2)n1 | -0.96%
42 | CCOc1ccc(NC(=O)C2CCCN(C(=O)Nc3ccccc3)C2)cc1 (stereo not drawn) | -0.89%
43 | c1ccc(-n2ncc3c(N4CCCC4)ncnc32)cc1 | 6.43% (active)
44 | c1ccc(-c2c[nH]c(-c3ccccc3)c2)cc1 | 2.47%

Row | SMILES | activation
45 | O=C(Nc1ccccc1F)c1ccccc1-c1ccccc1 | -2.35%
46 | O=C(/C=C/c1cccs1)NCc1cccnc1 | -0.87%
47 | O=C(Nc1ccc([N+](=O)[O-])cc1)OCCc1ccccn1 | 1.17%
48 | Clc1ccc(-c2cc(-c3ccccn3)on2)c(Cl)c1 | 12.3% (active)
49 | Cn1c(=O)cc(SCC(=O)N2CCN(C(=O)c3ccco3)CC2)c2ccccc21 | -0.81%
50 | COc1ccc(-c2cc(-c3nnc(SCc4ccc([N+](=O)[O-])cc4)n3N)[nH]n2)cc1 | -4.71%
51 | O=C(c1ccco1)N1CCN(C(=O)c2cc(-c3ccccc3F)no2)CC1 | 0.36%
52 | COc1ccc(C(=O)C[n+]2ccc(C)cc2)cc1 | 6.64% (active)
53 | O=C(CCn1ccc([N+](=O)[O-])n1)Nc1nccs1 | -1.81%
54 | CC(=O)c1c(Nc2ccccc2)sc(C(=O)c2ccccc2)c1C | -2.59%
55 | N#Cc1c(NC(=O)c2ccc(N3CCOCC3)c([N+](=O)[O-])c2)sc2c1CCCC2 | -0.5%
56 | Cc1nc(N2CCCCC2)sc1C=O | -0.55%
57 | Clc1ccc2nc(CSc3ccccc3)cn2c1 | 6.03% (active)
58 | CCS(=O)(=O)N1Cc2ccccc2CC1C(=O)Nc1ccc(OC)cc1OC (stereo not drawn) | -0.97%
59 | CC1CC(C)CN(CCC(=O)Nc2ccc3c(c2)CCC3)C1 (stereo not drawn) | 0.05%
60 | CCOC(=O)c1cc2ccccc2n1CC(=O)c1ccccc1 | 1.16%
61 | O=C(NCc1cccs1)C1CCN(S(=O)(=O)c2ccccc2[N+](=O)[O-])CC1 | -1.15%
62 | COCCNC(=S)N(C)[C@H]1C[C@H]2c3[nH]c4ccccc4c3CCN2C[C@H]1[C@H](C)O | 1.74%
63 | CC(C)C(C#CC1CC1)N(Cc1ccc2c(c1)OCO2)C(N)=NC(=O)/C=C/c1cccc(C(F)(F)F)c1 (stereo not drawn) | 0.1%
64 | O=C(NCCc1csc(-c2ccccc2)n1)c1ccccc1F | -1.62%
65 | O=C(c1ccncc1)N1CC[C@H]2[C@H](CCCN2Cc2ccc(F)cc2)C1 | -1.38%
66 | COc1ccccc1-c1ccc([C@@H]2C[C@H]3[C@H](CON3C)CN2S(=O)(=O)c2cc(Cl)cc(Cl)c2)cc1 | 1.1%

Row | SMILES | activation
67 | O=C(CSc1nnc(-c2ccccn2)n1-c1ccccc1)Nc1ccc2cn[nH]c2c1 | 1.82%
68 | N/C(=N\OC(=O)CCC1CCCCC1)c1ccccn1 | 4.24%
69 | C=CCN1C(=O)[C@H](CC(=O)N2CCN(C(=O)OCC)CC2)[C@@]2(C(=O)OCC)CCCC=C12 | -0.81%
70 | COc1ccc(N2CCN(CCNS(=O)(=O)c3ccc(C(C)(C)C)cc3)CC2)cc1 | -4.56%
71 | COc1cccc(-n2c(=S)[nH]c3c(oc4ccccc43)c2=O)c1 | 5.86% (active)
72 | O=C1NC(Nc2nc3ccccc3s2)(C(F)(F)F)C(=O)N1C1CCCCC1 (stereo not drawn) | 2.82%
73 | O=C(c1c(Cl)cccc1Cl)N1CCN(c2cccc3[nH]ccc23)CC1 | -0.37%
74 | O=C(NNC(=O)c1cc(S(=O)(=O)N2CCCCC2)ccc1Cl)c1ccccc1O | 1.49%
75 | CC(=O)C1(C(=O)Nc2nccs2)CC(c2ccccc2C(F)(F)F)=NO1 (stereo not drawn) | -0.69%
76 | CCCCOCC1CN(CCCC)S(=O)(=O)c2c(Oc3ccc(F)cc3)cccc2O1 (stereo not drawn) | -1.09%
77 | COC(=O)c1cc(S(=O)(=O)N2CCN(c3ccccc3C)CC2)cn1C | -0.73%
78 | C=CCOC/C=C/C#CCN(CC=C)Cc1ccc(OC)cc1OC | -3.48%
79 | O=C(Nc1ccc(Cl)cc1)C1c2cccc[n+]2CC(=O)N1Cc1ccc2c(c1)OCO2 (stereo not drawn) | 6.69% (active)
80 | O=c1c2cc([N+](=O)[O-])ccc2nc2n1CCC2 | -0.38%
81 | Cc1cc(CN(C)C(=O)c2cc(COc3ccc(C)c(C)c3)on2)n[nH]1 | -1.73%
82 | CCN(CC)C(=O)CC[C@@H]1CC[C@]2(CCCN(S(=O)(=O)C3CCCCC3)C2)O1 | -3.16%
83 | O=C(NCc1ccccc1)[C@H]1CCCN1C(=O)[C@H]1CCCN1C(=O)N1CCOCC1 | 0.81%
84 | O=C(Nc1ccc2c(c1)CCC2)c1ccc(Br)s1 | 9.52% (active)
85 | Cn1ncc([N+](=O)[O-])c1C(=O)Nc1cc(Cl)ccc1Cl | -1.09%
86 | CCC(C)[C@@H](C(=O)OC)N(CCc1cn(Cc2ccccc2)nn1)S(=O)(=O)c1ccccc1Br (stereo partly drawn) | -2.4%
87 | CC(C)C(=O)Nc1c(C(=O)c2ccc(F)cc2)oc2ccccc12 | -1.93%
88 | Cc1ccc(N2C(=O)C(NC(=O)c3c(F)cccc3F)(C(F)(F)F)C3=C2CC(C)(C)CC3=O)cc1 (stereo not drawn) | -1.79%
